These sequences were tested on FXR:RXRa (NR concentration 270 nM, RXRa partner concentration 90 nM) (assay: PBM binding z-score (relative to random genomic background probes); higher = stronger binding; sequences stand for … in GC…GCGATTGACAGCGTAGAATGAAGG).
Method in brief: (§1)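 Scanned fluorescence from custom Agilent 4×180K protein-binding microarrays was regression-normalized. Binding z-scores use random background probes as reference. Ligand-free nuclear receptor dimers were incubated on the arrays for 1 h and detected with antibodies against each partner (one per run).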

Sequence	PBM binding z-score
TATACAGGGTCAAAGGCCCGAGTACGAATGTCGA	6.5
TCTTGTAGCTCAAGCAGGTTAAGAAAGCCTGAGT	-0.423
TCTTGTGGATCAAAGGTTAAGAAAGCCGAAGCCT	1.78
TCTTGTAGTTCAAGCAGGTTAAGAAAGCCTGAGT	1.59
CCTACTGGGCCAAAGGTCACTGATTCCAATGCTC	4.23
TCTGCAAGGTCAACGATGGTCAGCTAATCTGCTA	6.64
GCAGACAGGTGAAACGAAGGTAACTCAGGGTGGC	0.0182
ATCGAAAGCTCGAAGGTGAGTATACCCACCCGAA	-0.601
CATACAGGGTCAGCAAGGCCAGAGTAGGGACGGC	4.73
TCATATCGGTAAAGGTGAAAGTCGAACGATATGA	0.139
CCTTACGGGTCACTGACAGGCTATAGCATTTGGA	4.95
GTACCAAGCTGAATAGGTCGTTGATGAGTAGGCG	-0.533
CCTGGTAGGTCAATGGTCAGCTAAAGCAGCTCGC	3.32
CGTCCAAGGTGAGCAGGTCAGTGAAAGCGACGTG	0.495
TCATATAGGTAAACGTGAAAGTCGAACGATATGA	0.211
TCGAGTGGGTTAGTCGGGGCATTCAGCCAACATA	0.26
AGAATGAGGTTGTTAAGATCAGGGAATTGCGGTC	0.00995
CTCGAAAGGTCGGTTAAGGTGAGTATACGGATAA	3.06
CGTAGTTGGTCAAGGTCACACACGCTATAGGTAC	4.12
CCTGCTAGGTCAATGGTGAGCTAAAGCAGCTCGC	2.56

Sequence	PBM binding z-score
CCTTACGTGTCAAGGTTATAGCACGGGTGGTACG	0.976
CAAACTAGGTCAAGAGGTCAAAGTCCGCTTCCCG	7.09
TAGCCTTGGTCAGATCGGGCCAGTATACGCTATA	-0.504
CCAGACAGGTGAAAGGGAACTCAGTCTGGTACGC	-0.208
TCGAGTAGGTTACCAATGGGGCAGTCAGCTTTCT	0.254
TCTCGTAGATCAGCAGGTTAAGAAAGCTGGCCAA	-0.53
CGTCCAAGGCCAGAGAGGTCAGTGAATGCCGAGT	1.34
CCAGACAGGTGCGAAGGTAACTCAGCCTCGATTA	-0.321
CCTATTGGGCCAAAAAGGTCATTGATGCCGATAA	3.69
CGTCCAAGGTCAAGGTCATTGAAAGAGACTCGAA	7.9
ATCTCTAGGTAAAGATAGTTAAGTGAATGCAAAT	-0.0331
TCGTGTAGATCAAAGGTTAAGAAAGCCGAAGCCT	1.91
ACAGACAGATGATGAAGGTAACTCAGGCTATCAT	0.128
AGAATGAGGGCAATGAGTTGATAGCACGGGTGGC	0.728
CCTACTGGGCCACGAAAGGTCATTTATTCAGTGA	3.85
ACTTACGGGTCAACGAGGTTATAGAACGCGTATA	6.52
TAGCCTAGGTCATTCAGGGGCCAGTATAGAAAGC	4.58
GCTTACGGGTCAAAGGTTATAGCTTGAATAGAAT	6.94
CGAACTAGGTCATGGACAGTGAATCTCCGCACGC	3.63
CAAACTAGGTCAAAGGTCTAAGTCGAGCCAACCA	5.29

Each sequence was assayed on LXRa:RXRa (NR concentration 270 nM, RXRa partner concentration 90 nM) in the same assay as above.
Method in brief: as §1

Sequence	PBM binding z-score
TATACAGGGTCAAAGGCCCGAGTACGAATGTCGA	6.07
TCTTGTAGCTCAAGCAGGTTAAGAAAGCCTGAGT	-0.287
TCTTGTGGATCAAAGGTTAAGAAAGCCGAAGCCT	1.88
TCTTGTAGTTCAAGCAGGTTAAGAAAGCCTGAGT	1.72
CCTACTGGGCCAAAGGTCACTGATTCCAATGCTC	4.62
TCTGCAAGGTCAACGATGGTCAGCTAATCTGCTA	5.29
GCAGACAGGTGAAACGAAGGTAACTCAGGGTGGC	0.296
ATCGAAAGCTCGAAGGTGAGTATACCCACCCGAA	-0.626
CATACAGGGTCAGCAAGGCCAGAGTAGGGACGGC	3.36
TCATATCGGTAAAGGTGAAAGTCGAACGATATGA	1.31
CCTTACGGGTCACTGACAGGCTATAGCATTTGGA	3.52
GTACCAAGCTGAATAGGTCGTTGATGAGTAGGCG	-0.288
CCTGGTAGGTCAATGGTCAGCTAAAGCAGCTCGC	2.64
CGTCCAAGGTGAGCAGGTCAGTGAAAGCGACGTG	0.118
TCATATAGGTAAACGTGAAAGTCGAACGATATGA	0.332
TCGAGTGGGTTAGTCGGGGCATTCAGCCAACATA	0.197
AGAATGAGGTTGTTAAGATCAGGGAATTGCGGTC	0.0148
CTCGAAAGGTCGGTTAAGGTGAGTATACGGATAA	2.1
CGTAGTTGGTCAAGGTCACACACGCTATAGGTAC	3.72
CCTGCTAGGTCAATGGTGAGCTAAAGCAGCTCGC	1.58

Sequence	PBM binding z-score
CCTTACGTGTCAAGGTTATAGCACGGGTGGTACG	0.929
CAAACTAGGTCAAGAGGTCAAAGTCCGCTTCCCG	6.37
TAGCCTTGGTCAGATCGGGCCAGTATACGCTATA	-0.892
CCAGACAGGTGAAAGGGAACTCAGTCTGGTACGC	-0.0389
TCGAGTAGGTTACCAATGGGGCAGTCAGCTTTCT	0.465
TCTCGTAGATCAGCAGGTTAAGAAAGCTGGCCAA	-0.117
CGTCCAAGGCCAGAGAGGTCAGTGAATGCCGAGT	1.44
CCAGACAGGTGCGAAGGTAACTCAGCCTCGATTA	-0.36
CCTATTGGGCCAAAAAGGTCATTGATGCCGATAA	4.37
CGTCCAAGGTCAAGGTCATTGAAAGAGACTCGAA	6.06
ATCTCTAGGTAAAGATAGTTAAGTGAATGCAAAT	0.0561
TCGTGTAGATCAAAGGTTAAGAAAGCCGAAGCCT	1.98
ACAGACAGATGATGAAGGTAACTCAGGCTATCAT	-0.0336
AGAATGAGGGCAATGAGTTGATAGCACGGGTGGC	0.505
CCTACTGGGCCACGAAAGGTCATTTATTCAGTGA	5.32
ACTTACGGGTCAACGAGGTTATAGAACGCGTATA	5.29
TAGCCTAGGTCATTCAGGGGCCAGTATAGAAAGC	3.73
GCTTACGGGTCAAAGGTTATAGCTTGAATAGAAT	5.6
CGAACTAGGTCATGGACAGTGAATCTCCGCACGC	2.28
CAAACTAGGTCAAAGGTCTAAGTCGAGCCAACCA	4.37

From the supplement of paper PMC6555819
